Compounds without any hit were thinned out: in the full panel of roughly 79,000, 15% have a hit. A number with no mark means an inactive call. Calls of active or inactive are those of the source. Rule as the data show it: active = growth inhibition above about 70%; inactive = the rest.
Key:
[1] = NCI Yeast Anticancer Drug Screen. Data for the rad52 strain (AID 147);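 also: 0% = growth of vehicle-treated control cultures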; settings: S. cerevisiae rad52 mutant growth inhibition, active compounds read high
Procedure, shortened: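 Inhibition of yeast growth, referenced to vehicle controls, was the measured output for a strain with defective DNA damage repair.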

[2] = NCI Yeast Anticancer Drug Screen. Data for the wt1 strain (AID 149);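 also: 0% = growth of vehicle-treated wt1 cultures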; settings: S. cerevisiae wt1 strain (SPY 50644) growth inhibition, active compounds read high
Procedure, shortened: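 Using yeast strain wt1, compound-induced growth inhibition was determined against vehicle-treated cultures.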

[3] = NCI Yeast Anticancer Drug Screen. Data for the rad50EPP+ strain (AID 151);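 also: 0% = growth of vehicle-treated control cultures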; settings: S. cerevisiae rad50 mutant strain, active compounds read high
Procedure, shortened: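 Genetically defined yeast (rad50EPP+, DNA damage repair alteration) is grown with compound, and inhibition of growth is expressed relative to vehicle-treated controls.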

[4] = NCI Yeast Anticancer Drug Screen. Data for the rad50 strain (AID 155);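 also: 0% = growth of vehicle-only cultures of the same strain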; settings: S. cerevisiae rad50 strain growth inhibition, active compounds read high
Procedure, shortened: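 Relative growth inhibition (compound vs vehicle) was measured in yeast with a defined repair-gene alteration.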

[5] = NCI Yeast Anticancer Drug Screen. Data for the mec2-1 strain (AID 157); settings: S. cerevisiae mec2-1 strain, active compounds read high
Procedure, shortened: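 Each compound was tested on mec2-1 yeast, a strain altered in DNA damage repair or cell cycle control. Growth inhibition is reported relative to vehicle.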

[6] = NCI Yeast Anticancer Drug Screen. Data for the rad14 strain (AID 159);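 also: 0% = growth of vehicle-treated control cultures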; settings: S. cerevisiae rad14 strain growth inhibition, active compounds read high
Procedure, shortened: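 Screen for anticancer potential: a yeast strain altered in DNA damage repair is grown with compound, and reduced growth is quantified against vehicle controls.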

[7] = NCI Yeast Anticancer Drug Screen. Data for the sgs1 mgt1 strain (AID 161);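 also: 0% = growth of cultures given vehicle only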; settings: S. cerevisiae sgs1 mgt1 strain, active compounds read high
Procedure, shortened: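 Genetically altered yeast, compound exposure, growth inhibition relative to vehicle.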

[8] = NCI Yeast Anticancer Drug Screen. Data for the CLN2oe strain (AID 163);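 also: 0% = growth of vehicle-only control cultures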; settings: S. cerevisiae CLN2oe strain, active compounds read high
Procedure, shortened: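 First, the altered yeast strain was treated with each compound; second, its growth was measured; finally, inhibition was derived by comparison with vehicle controls.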

[9] = NCI Yeast Anticancer Drug Screen. Data for the cln2 rad14 strain (AID 165);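 also: 0% = growth equal to vehicle treated cultures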; settings: S. cerevisiae cln2 rad14 strain, active compounds read high
Procedure, shortened: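 Test compounds were added to cln2 rad14 yeast cultures; inhibition of growth was then determined by comparison with vehicle treatment.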

[10] = NCI Yeast Anticancer Drug Screen. Data for the bub3 strain (AID 167); settings: S. cerevisiae bub3 mutant strain, active compounds read high
Procedure, shortened: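 Screening used yeast with an engineered genetic alteration affecting cell cycle control. Compound-exposed cultures were compared with vehicle cultures, and reduced growth was taken as inhibition.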

[11] = NCI Yeast Anticancer Drug Screen. Data for the wt2 strain (AID 169);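 also: 0% = growth of vehicle-treated yeast cultures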; settings: S. cerevisiae wt2 strain growth inhibition, active compounds read high
Procedure, shortened: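 The panel's yeast strains carry defined changes in DNA repair or cell cycle genes. Each strain is grown with compound, and growth loss is scored relative to vehicle.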

[12] = NCI Yeast Anticancer Drug Screen. Data for the mlh1 strain (AID 171);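 also: 0% = growth of vehicle-treated control cultures of the same strain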; settings: S. cerevisiae mlh1 strain growth inhibition, active compounds read high
Procedure, shortened: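 Inhibition values reflect reduced yeast growth in the presence of compound, referenced to vehicle controls, using a strain chosen for its alteration in DNA repair or cell cycle control.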

[13] = NCI Yeast Anticancer Drug Screen. Data for the sgs1 strain (AID 173);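 also: 0% = growth of vehicle-only control cultures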; settings: S. cerevisiae sgs1 mutant, active compounds read high
Procedure, shortened: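 Vehicle-treated cultures served as reference for growth inhibition of a yeast strain altered in DNA damage repair or cell cycle control after compound exposure.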

[14] = NCI Yeast Anticancer Drug Screen. Data for the mlh1 rad18 strain (AID 175); settings: S. cerevisiae mlh1 rad18 strain growth inhibition, active compounds read high
Procedure, shortened: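 Inhibition values reflect reduced growth of mutant yeast versus vehicle-treated controls following compound exposure; the mutations affect DNA damage repair.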

[15] = NCI Yeast Anticancer Drug Screen. Data for the rad18 strain (AID 177); settings: S. cerevisiae rad18 mutant growth inhibition, active compounds read high
Procedure, shortened: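 Steps: expose repair-mutant yeast to compound; measure growth; express as inhibition relative to vehicle control.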

[16] = at 5.0 µM (retest, dose inferred, filed as 0.5)
[17] = at 50.0 µM (retest, dose inferred, filed as 5.0)

NC(=O)N1c2ccccc2C=Cc2ccccc21
growth inhibition ([1]; at 1.2 µM): -35%
growth inhibition ([1]; at 3.7 µM): -36%
growth inhibition ([1]; at 11.0 µM): -38%
growth inhibition ([1]; at 33.0 µM): -49%
growth inhibition ([1]; at 100.0 µM): -41%
growth inhibition ([2]; at 1.2 µM): -20%
growth inhibition ([2]; at 3.7 µM): -16%
growth inhibition ([2]; at 11.0 µM): -24%
growth inhibition ([2]; at 33.0 µM): -24%
growth inhibition ([2]; at 100.0 µM): -44%
growth inhibition ([3]; at 1.2 µM): -49%
growth inhibition ([3]; at 3.7 µM): -73%
growth inhibition ([3]; at 11.0 µM): -63%
growth inhibition ([3]; at 33.0 µM): -91%
growth inhibition ([3]; at 100.0 µM): -65%
growth inhibition ([4]; at 1.2 µM): -39%
growth inhibition ([4]; at 3.7 µM): -14%
growth inhibition [4, 16]: 60%
growth inhibition ([4]; at 11.0 µM): -24%
growth inhibition ([4]; at 33.0 µM): -42%
growth inhibition [4, 17]: 99% (active)
growth inhibition ([4]; at 50.0 µM): -5.55%
growth inhibition ([4]; at 100.0 µM): -53%
growth inhibition ([5]; at 1.2 µM): -63%
growth inhibition ([5]; at 3.7 µM): -55%
growth inhibition [5, 16]: 63%
growth inhibition ([5]; at 11.0 µM): -55%
growth inhibition ([5]; at 33.0 µM): -69%
growth inhibition [5, 17]: 98% (active)
growth inhibition ([5]; at 50.0 µM): -3.4%
growth inhibition ([5]; at 100.0 µM): -68%
growth inhibition ([6]; at 1.2 µM): -42%
growth inhibition ([6]; at 3.7 µM): -28%
growth inhibition ([6]; at 11.0 µM): -41%
growth inhibition ([6]; at 33.0 µM): -37%
growth inhibition ([6]; at 100.0 µM): -37%
growth inhibition [7, 16]: -12%
growth inhibition [7, 17]: 29%
growth inhibition ([7]; at 50.0 µM): 15.4%
growth inhibition ([8]; at 1.2 µM): 5%
growth inhibition ([8]; at 3.7 µM): 19%
growth inhibition ([8]; at 11.0 µM): 15%
growth inhibition ([8]; at 33.0 µM): 7%
growth inhibition ([8]; at 100.0 µM): 0%
growth inhibition [9, 16]: 61%
growth inhibition [9, 17]: 38%
growth inhibition ([9]; at 50.0 µM): 9.25%
growth inhibition ([10]; at 1.2 µM): -26%
growth inhibition ([10]; at 3.7 µM): -34%
growth inhibition [10, 16]: -17%
growth inhibition ([10]; at 11.0 µM): -41%
growth inhibition ([10]; at 33.0 µM): -43%
growth inhibition [10, 17]: 3%
growth inhibition ([10]; at 50.0 µM): 15.3%
growth inhibition ([10]; at 100.0 µM): -39%
growth inhibition ([11]; at 1.2 µM): -25%
growth inhibition ([11]; at 3.7 µM): -30%
growth inhibition ([11]; at 11.0 µM): -37%
growth inhibition ([11]; at 33.0 µM): -38%
growth inhibition ([11]; at 100.0 µM): -43%
growth inhibition ([12]; at 1.2 µM): -45%
growth inhibition ([12]; at 3.7 µM): -31%
growth inhibition ([12]; at 11.0 µM): -40%
growth inhibition ([12]; at 33.0 µM): -62%
growth inhibition ([12]; at 100.0 µM): -55%
growth inhibition ([13]; at 1.2 µM): -78%
growth inhibition ([13]; at 3.7 µM): -54%
growth inhibition ([13]; at 11.0 µM): -51%
growth inhibition ([13]; at 33.0 µM): -52%
growth inhibition ([13]; at 100.0 µM): -45%
growth inhibition [14, 16]: 60%
growth inhibition [14, 17]: 100% (active)
growth inhibition ([14]; at 50.0 µM): -6.9%
growth inhibition ([15]; at 1.2 µM): -49%
growth inhibition ([15]; at 3.7 µM): -51%
growth inhibition ([15]; at 11.0 µM): -37%
growth inhibition ([15]; at 33.0 µM): -64%
growth inhibition ([15]; at 100.0 µM): -59%

— PubChem BioAssay (NCI)
